# Source: PubChem
# T cruzi growth: inhibitors of T. cruzi proliferation | 77,000 compounds, 5.9% hits | inhibition, % at 8.34 µM | AID 624255 | T. cruzi beta-gal in NIH3T3, GalScreen luminescence, 90 h;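 active = mean inhibition above about 93%, with at least 55% of replicates each passing it, limit read from the data, passing the limit was not always enough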
# Pf Dd2 growth: blocks growth of Plasmodium falciparum Dd2 parasites | P. falciparum Dd2 growth, SYBR Green, 72 h; active compounds read low | activity change, % at 10 µM | 94,000 compounds, 2.3% hits | AID 1159554; in the data active = activity change below about -80%
# C diff growth: C. difficile growth inhibition; Clostridium difficile clinical isolate growth, OD600, 24 h; active compounds read low; growth activity, negative = inhibition, % at 16 µg/mL (by protocol); 86,000 compounds, 0.25% hits; AID 1259249;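 active = mean growth activity at or below -80% and every replicate also at or below -80%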;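 also: 0% = DMSO wells and -100% = levofloxacin 16 µg/mL wells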
# * = called active by the depositor; . = no result given. Sampled rows, rich in hits. Any-hit rate of the full collection: about 6.7%.
SMILES,T cruzi growth,Pf Dd2 growth,C diff growth
CCC(=O)N1CC2(CN(Cc3ccc(Cl)cc3)C2)c2c(n(C)c3cc(OC)ccc23)[C@@H]1CO,.,-65,5
Cc1cccc(S(=O)(=O)N2CC[C@@H]3[C@H](CO)N(C)c4ccc(C#Cc5ccc(F)cc5)cc4[C@@H]32)c1,0,-72,-98*
O=C(c1ccncc1)N1CC(=O)N2[C@H](C1)[C@@H](c1ccc(-c3cccnc3)cc1)[C@@H]2CO,.,-86*,-1
Cc1ccc(-c2ccc([C@H]3[C@@H](CO)N4CCCCN(C(=O)Nc5ccccc5)C[C@H]34)cc2)cc1,57,-32,0
COc1cccc(CN2CC3(CN(Cc4ccccn4)C3)c3c([nH]c4cc(OC)ccc34)[C@H]2CO)c1,.,-87*,13
C[C@@H]1CN([C@@H](C)CO)C(=O)Cc2cc(NC(=O)c3ccncc3)ccc2O[C@@H]1CN(C)Cc1ccc(C(=O)Nc2ccccc2N)cc1,.,-85*,7
COc1cccc(NC(=O)N2C[C@@H](O)COC[C@@H]3O[C@H](CC(=O)NCc4ccccc4F)CC[C@H]32)c1,.,9,10
O=S(=O)(c1ccccc1F)N1CCCCN2[C@H](CO)[C@@H](c3ccc(-c4ccccc4)cc3)[C@@H]2C1,36,-5,-1
COc1cccc(C#Cc2ccc([C@@H]3[C@@H](C#N)N(C(=O)C4CC4)[C@@H]3CO)cc2)c1,83,0,6
CCC(=O)N1[C@@H]2c3cccc(=O)n3C[C@@H]2[C@@H](CO)[C@@H]1C(=O)NC1CCCC1,.,2,-1
C[C@@H]1CCCCO[C@@H](CN(C)Cc2ccccc2)[C@@H](C)CN([C@H](C)CO)C(=O)c2cc(N(C)C)ccc2O1,61,13,2
CO[C@H]1CN(C)C(=O)c2ccc(NC(=O)Nc3cccc(F)c3)cc2OC[C@H](C)N(C(=O)Nc2c(C)noc2C)C[C@@H]1C,.,5,.
COc1ccccc1-c1ccc2c(c1)[C@H]1[C@H](CCN1S(=O)(=O)c1cccc(F)c1)[C@@H](CO)N2,5,3,8
CC(=O)N(C)C[C@H]1Oc2ncc(-c3ccccc3F)cc2C(=O)N([C@@H](C)CO)C[C@H]1C,30,23,-6
C[C@H]1CN([C@@H](C)CO)C(=O)c2cccc(NC(=O)Nc3ccccc3)c2O[C@@H]1CN(C)S(=O)(=O)c1ccc(Cl)cc1,46,-4,0
Cc1ccc(S(=O)(=O)N(C)C[C@@H]2OCCCC[C@H](C)Oc3ccc(NC(=O)NC4CCCCC4)cc3C(=O)N([C@H](C)CO)C[C@H]2C)cc1,90,-85*,-1
C[C@H](CO)N1C[C@H](C)[C@H](CN(C)S(=O)(=O)c2ccc(F)cc2)Oc2ccc(NS(=O)(=O)c3ccc(Cl)cc3)cc2C1=O,40,-93*,1
COc1ccccc1NC(=O)N(C)C[C@@H]1Oc2ncc(C#CCC(C)C)cc2C(=O)N([C@H](C)CO)C[C@@H]1C,74,-10,5
O=C(N[C@@H]1CC[C@@H](CC(=O)N2CCc3ccccc3C2)O[C@@H]1CO)C1CC1,.,20,1
C[C@H]1CN([C@@H](C)CO)C(=O)c2cccc(NC(=O)CCCCCC(=O)Nc3ccccc3N)c2O[C@H]1CN(C)Cc1ccc(-c2ccccc2)cc1,.,-85*,-1
Cc1ccccc1S(=O)(=O)N(C)C[C@H]1OCc2ccccc2-c2c(n(C)c3ccccc23)C(=O)N([C@H](C)CO)C[C@H]1C,90,-84*,.
C[C@@H]1CCCCO[C@@H](CN(C)C(=O)Nc2ccc(C(F)(F)F)cc2)[C@H](C)CN([C@@H](C)CO)C(=O)c2cc(NS(=O)(=O)c3ccc(F)cc3)ccc2O1,84,-6,0
C[C@H](CO)N1C[C@H](C)[C@H](CN(C)S(=O)(=O)c2ccc(Cl)cc2)OCc2ccccc2-c2ccccc2C1=O,67,-85*,1
CC(=O)N(C)C[C@@H]1Oc2ncc(-c3cncnc3)cc2C(=O)N([C@@H](C)CO)C[C@H]1C,-9,17,-4
CCCC#Cc1ccc2c(c1)O[C@H](CN(C)Cc1cncnc1)[C@H](C)CN([C@H](C)CO)S2(=O)=O,38,-12,4
SMILES,T cruzi growth,Pf Dd2 growth,C diff growth
COc1ccc(S(=O)(=O)Nc2ccc3c(c2)CC(=O)N([C@@H](C)CO)C[C@H](C)[C@H](CN(C)S(=O)(=O)c2ccc(C)cc2)O3)cc1,-7,-86*,10
O=C(C[C@H]1C=C[C@H](NC(=O)Nc2cc(F)ccc2F)[C@H](CO)O1)NCc1ccccn1,-3,24,0
Cc1noc(C)c1C(=O)N(C)C[C@@H]1OCc2ccccc2-c2ccccc2C(=O)N([C@H](C)CO)C[C@H]1C,76,-5,-1
C[C@H](CO)N1C[C@H](C)[C@@H](CN(C)Cc2ccc(Cl)c(Cl)c2)Oc2ccc(NC(=O)Cc3cn(C)c4ccccc34)cc2C1=O,80,-3,29
O=C(C[C@H]1C=C[C@@H](NS(=O)(=O)c2ccc(F)cc2)[C@H](CO)O1)NCc1ccccc1F,.,13,0
COc1ccccc1NC(=O)N1CCCCN2[C@@H](CO)[C@@H](c3ccc(-c4cccc(C)c4)cc3)[C@@H]2C1,69,-83*,-80*
COc1ccc2c3c(n(C)c2c1)[C@H](CO)N(S(C)(=O)=O)CC31CCN(C(=O)CN(C)C)CC1,.,-12,-3
C[C@@H]1CN([C@@H](C)CO)C(=O)c2cc(-c3cccc(F)c3)cnc2O[C@@H]1CN(C)C(=O)c1ccccn1,.,19,-3
CCC(=O)N1[C@@H]2c3cccc(=O)n3C[C@@H]2[C@@H](CO)[C@@H]1C(=O)NCc1ccc(F)cc1,55,.,2
C[C@@H]1CCCCO[C@@H](CN(C)S(=O)(=O)c2ccc(Cl)cc2)[C@@H](C)CN([C@H](C)CO)C(=O)c2cc(NC(=O)Nc3ccc4c(c3)OCO4)ccc2O1,72,-88*,13
CN1C(=O)c2cc(NC(=O)C3CC3)ccc2OC[C@@H]2O[C@@H](CC(=O)NCc3ccccc3F)CC[C@H]21,.,38,0
C[C@H]1CN([C@@H](C)CO)C(=O)c2cccc(NC(=O)c3ccc(-c4nccs4)cc3)c2O[C@@H]1CN(C)Cc1ccc2c(c1)OCO2,10,-34,3
O=C(C[C@@H]1CC[C@H]2[C@@H](COC[C@H](O)CN2Cc2cccc(-c3ccncc3)c2)O1)N1CCN(c2ccccc2)CC1,54,-25,-5
CN(C)C(=O)C[C@@H]1C[C@@H]2c3cc(NC(=O)CC4CC4)ccc3O[C@@H]2[C@H](CO)O1,-28,22,.
C[C@@H]1CN([C@H](C)CO)C(=O)c2cc(NC(=O)Cc3ccccc3)ccc2O[C@@H](C)CCCCO[C@@H]1CN(C)C(=O)Nc1cccc2ccccc12,83,-92*,14
CO[C@H]1CN(C)C(=O)c2ccc(NC(=O)C3CC3)cc2OC[C@@H](C)N(C(=O)C2CCCCC2)C[C@H]1C,-26,-20,-3
O=C(Nc1ccc(F)cc1)N[C@H]1CC[C@@H](CCn2cc(-c3ccccc3F)nn2)O[C@@H]1CO,.,.,0
CCCNC(=O)C[C@H]1CC[C@@H]2[C@H](COC[C@@H](O)CN2C(=O)C2CCOCC2)O1,27,11,.
C[C@@H]1CCCCO[C@@H](CN(C)Cc2ccccc2)[C@@H](C)CN([C@H](C)CO)C(=O)c2cc(NC(=O)Nc3cccc4ccccc34)ccc2O1,.,32,0
COCC(=O)Nc1ccc2c(c1)C(=O)N(C)C[C@@H](OC)[C@H](C)CN(Cc1ccncc1)[C@H](C)CO2,-43,17,.
CO[C@H]1CN(C)C(=O)c2ccc(NC(=O)CC(F)(F)F)cc2OC[C@H](C)NC[C@H]1C,.,32,-3
